The record followed here is PubChem BioAssay AID1491 (National Center for Advancing Translational Sciences (NCATS), 2009).

Where “and” joins values, the source holds several entries; their conditions need not be identical. Identical values can stand only once. Results filed as inconclusive are left out. Entries that show only a call come without a potency. Calls of active or inactive are those of the source. The call rests on the fitted dose curve; in most records, active means well fitted inhibition curve with a large enough effect in the main read-out, with a control signal flat; inconclusive means small, poorly fitted or top-dose-only effect, or a change in a side signal; inactive means flat fitted curve, though single readings scatter.
Potency means the concentration at half of the fitted maximal effect.

Sequence of Neuropeptide S receptor (Homo sapiens) (Q6W5P4 whole entry, looked up): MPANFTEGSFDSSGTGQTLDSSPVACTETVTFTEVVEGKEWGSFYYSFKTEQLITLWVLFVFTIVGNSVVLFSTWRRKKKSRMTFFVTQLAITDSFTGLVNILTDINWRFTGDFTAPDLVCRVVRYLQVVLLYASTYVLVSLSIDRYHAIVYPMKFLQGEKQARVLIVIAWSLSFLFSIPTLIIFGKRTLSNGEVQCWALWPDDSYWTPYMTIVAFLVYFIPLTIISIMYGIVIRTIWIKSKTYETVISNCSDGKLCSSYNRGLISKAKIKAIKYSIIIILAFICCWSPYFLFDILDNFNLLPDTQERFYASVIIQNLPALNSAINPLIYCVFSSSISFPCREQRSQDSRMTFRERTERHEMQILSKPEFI

This assay addresses Neuropeptide S receptor (Homo sapiens) (UniProt Q6W5P4). The experiment in a line: Confirmation Concentration-Response Assay for Antagonists of the Neuropeptide S Receptor: cAMP Signal Transduction. As to conditions: CHO-NPSR cells, cAMP TR-FRET, antagonist mode; series mostly up to 22.3 µM. From the text:
NIH Chemical Genomics Center [NCGC] NIH Molecular Libraries Probe Production centers Network [MLPCN] MLPCN Grant: X01-DA026210-01 Assay Submitter (PI): Heilig, Markus Alexander NCGC Assay Overview: Neuropeptide S receptor (NPSR), previously known as GPR154, is a recently de-orphanized G protein coupled receptor. Its endogenous ligand is the 20 amino acids peptide Neuropeptide S (NPS). […] NPS and its receptor are found in various tissues. Specifically they are highly expressed in brain areas that have been implicated in modulation of arousal, stress and anxiety. Central administration of NPS in mice produces an unusual profile of activity by inducing wakefulness and arousal, while at the same time suppressing anxiety. Therefore, NPSR may represent a novel drug target for the treatment of sleep and anxiety disorders. To identify NPSR antagonists, we developed a cell-based cAMP assay. NPS can stimulate the production of cAMP in Chinese hamster ovary cells stably expressing NPS receptor. This change in intracellular cAMP level can be detected by a homogeneous LANCE cAMP assay based on the TR-FRET (time resolved fluorescence resonance energy transfer) between a europium-labeled cAMP tracer complex and a cAMP-specific antibody labeled with Alexa Fluor 647. The europium-labeled cAMP tracer complex is formed by the tight interaction between Biotin-cAMP (b-cAMP) and streptavidin labeled with Europium-W8044 chelate (Eu-SA). Light pulse at 320 nm excites the europium of the cAMP tracer and the energy emitted is transferred to the Alexa molecule bound to the cAMP antibody, generating a TR-FRET signal at 665 nm. Residual energy from the europium will produce a light at 620 nm. The native unlabeled cAMP from cell lysates competes with the europium-cAMP tracer for antibody binding and reversely reduces the emission signal of Alexa by interrupting FRET between the two labeled molecules. Both emission signals from the FRET donor (620 nm) and the acceptor (665 nm) can be detected by a plate reader in the TRF mode. Expression of result in fluorescence ratio (665 nm/620 nm) helps to normalize differences due to cell density and reagent dispensing. This assay was successfully optimized to a 1536-well plate format. Select compounds from the primary screen (AID 1461) were chosen for confirmation based on potency, efficacy, SAR, and activity across other assays in PubChem and at NCGC. Other compounds are analogs of active compounds from the primary sceen.
NCGC Assay Protocol Summary: A Chinese hamster ovary (CHO) cell line stably expressing the NPS receptor (CHO-NPSR) was obtained from Dr. Heilig lab at NIAAA and maintained in F-12 Kaighn's media (Invitrogen, Carlsbad, CA, 21127) supplemented with 10 % FBS, 100 units/ml penicillin, 100 ug/ml streptomycin and 250 ug/ml geneticin at 37C, 5% CO2 in a humidified atmosphere. Before the assay, aliquots of cells were frozen and stored at -135C. The assay was performed in 1536-well format. Data are reported for both the ratio of the two emission wavelengths, and also for the component 'donor' channel, Em2=620. […] IC50 values were determined from concentration-response data modeled with the standard Hill equation. NPS 1536-well assay protocol: (1) Fresh or frozen CHO-NPSR cells were suspended in F-12 Kaighn's media supplemented with 10 % FBS, 100 units/ml penicillin and 100 ug/ml streptomycin. Cells were plated at 4 ul/well (1200 cells) to white, tissue culture treated 1536-well plates, and then cultured at 37C, 5 % CO2 for 16 to 30 hours. (2) Add 23 nl/well of compound in DMSO solution. The final titration for each compound was between 0.6 nM and 46 uM. (3) Add 1 ul of stimulation reagent (1X HBSS buffer, 5 mM HEPES, 0.1% BSA, 500 uM RO-201724 (Sigma-Aldrich, B8279), 1.5% Alexa 647-labeled anti-cAMP antibody (from Perkin Elmer), 100 nM NPS) (4) Incubation at 37C, 5 % CO2 for 60 min. (5) Add 1 ul/well detection reagent. […]
On the technique in general: Time-resolved FRET reads energy transfer from a long-lived donor to a nearby acceptor.
Regarding `O=C(O)c1cccc(Nc2ncnc3ccccc23)c1`, the Potency entry was “inactive”.

In the case of `O=[N+]([O-])c1ccc(N=Nc2ccc(O)cc2O)cc1`, the Potency result was “inactive”.

Consider `Cc1cccc(-c2nnc(SCc3cc(=O)[nH]c4ccccc34)n2C)c1`, for which the Potency result was “inactive”.

`CC(C)Cc1nc(N2CCN(C(=O)c3ccccc3)CC2)c(C#N)c2c1CCC2`: the Potency entry is “inactive”.

Take `N#Cc1cnn(-c2ncnc3sc4c(c23)CCCC4)c1N`: the Potency result was “inactive”.

As for `O=C(/C(=C/c1ccc(Cl)cc1)c1nc2ccccc2[nH]1)c1cccs1`, the Potency was 8.91 µM (active).

Turning to `O=S1(=O)Nc2c(ccc3cccnc23)-c2ccccc21`, the Potency was 4.47 µM (active).

Take `Cc1oc2c(c1C(=O)NCc1cccnc1)C(=O)c1ccccc1C2=O`: the Potency result was “inactive”.

On to `CN(C)S(=O)(=O)Nc1ccccc1C(N)=O`, for which the Potency entry is “inactive”.

For the compound `O=C(COC(=O)c1ccccc1C(=O)c1ccc(Cl)c([N+](=O)[O-])c1)NC1CCCCCC1`, the Potency was 4.47 µM (active) and 8.91 µM (active).

For `CCOc1ccccc1NC1=CC(=O)CC(c2ccccc2)C1` (stereo not given), the Potency entry is “inactive”.

For `CCOC(=O)c1cnc(-n2nc(C)cc2C)nc1Nc1ccc(C)cc1`, the Potency entry is “inactive”.

Turning to `C/C(=N\NC(=S)NC1CCCCC1)c1c(F)cccc1F`, the Potency result was “inactive”.

With `Cc1cccnc1NC(=O)c1c(O)c2cccc3c2n(c1=O)CCC3`, the Potency entry was “inactive”.

For the compound `Cc1ccc(-n2ncc3c(NCc4ccc5c(c4)OCO5)ncnc32)c(C)c1`, the Potency entry is “inactive”.

With `CC1=C/C(=N\NC(=S)Nc2cccnc2)CC(C)(C)C1`, the Potency result is “inactive”.

Take `NC(=S)N/N=C/c1ncc(C(F)(F)F)cc1Cl`: the Potency entry is “inactive”.

For the compound `Nn1c(COc2ccccc2)nnc1SCc1cc(=O)[nH]c2ccccc12`, the Potency result is “inactive”.

As for `O=C1CC(NCc2ccncc2)C(=O)N1c1ccccc1` (stereo not given), the Potency result is “inactive”.

For the compound `CCCCCN1C=CC=C/C1=C\C=C(C#N)C#N`, the Potency entry was “inactive”.

Consider `CCOc1ccc(N2C(=O)CC(NCCc3ccncc3)C2=O)cc1` (stereo not given), for which the Potency result is “inactive”.

For `O=[N+]([O-])c1ccc(-c2nc(C(Cl)Cl)c3ccccc3n2)cc1`, the Potency entry is “inactive”.

Turning to `c1cncc(-c2nc(-c3ccco3)cs2)c1`, the Potency entry is “inactive”.

For the compound `O=C(CCc1ccccc1)Nc1ncnc2c1C(c1ccccc1)c1c(ccc3ccccc13)O2` (stereo not given), the Potency is 3.55 µM (active).

Regarding `Cc1cc(C)n(-c2nc(Nc3ccccc3C(F)(F)F)nc(-n3nc(C)cc3C)n2)n1`, the Potency is 11.2 µM (active).

Consider `COCCCn1cnc2c(c1=O)c1nc3ccccc3nc1n2CCc1ccccc1`, for which the Potency result is “inactive”.

Consider `Cc1ccc(S(=O)(=O)Nc2ccccc2CNc2c(C)n(C)n(-c3ccccc3)c2=O)cc1`, for which the Potency entry is “inactive”.

As for `CCOC(=O)CC(=O)Nc1ncnc2c1C(c1ccccc1)c1c(ccc3ccccc13)O2` (stereo not given), the Potency is 0.794 µM (active).

As for `COc1ccc(OC)c(C2C(C(=O)Nc3nc4ccccc4s3)=C(C)NC3=C2C(=O)CCC3)c1` (stereo not given), the Potency was 2.82 µM (active).

As to `Cc1cccc(N2CCN(C(=O)c3ccc(CNc4c(N5CCC(C)CC5)c(=O)c4=O)cc3)CC2)c1C`, the Potency entry was “inactive”.

`CCOc1ccc(-n2c(=S)sc3c(=O)[nH]c(SCC(=O)C(C)(C)C)nc32)cc1`: the Potency is 7.08 µM (active).

Take `COc1ccccc1-c1nnc(SC2CCc3ccccc3NC2=O)s1` (stereo not given): the Potency result is “inactive”.

Turning to `CC1(C)Cc2c(c(N3CCOCC3)nc3sc4c(NCC5CCCO5)nnnc4c23)CS1` (stereo not given), the Potency entry is “inactive”.

As to `O=C(Nc1cc(=O)[nH]c2nc(-c3ccc(Cl)cc3)nn12)c1ccccc1`, the Potency is 3.98 µM (active).

With `COc1cc(/C=C2\SC(c3ccc(C)cc3)=NC2=O)cc(OC)c1O`, the Potency is 10 µM (active).

Turning to `COc1ccc(N=C2S/C(=C\c3ccc(N4CCOCC4)o3)C(=O)N2CCc2c[nH]c3ccccc23)cc1`, the Potency is 2.24 µM (active).

In the case of `CCn1cc(C(=O)NCC2CCCO2)c(=O)c2cc(S(=O)(=O)N3CCCCCC3)ccc21` (stereo not given), the Potency entry was “inactive”.

For `COc1ccc(C(=O)N(Cc2ccco2)Cc2cccs2)c(O)c1`, the Potency entry is “inactive”.

Take `C=CCOc1c(Cl)cc(CNc2ccc(N(C)C)cc2)cc1OC`: the Potency result was “inactive”.

For the compound `CCCCOc1ccc(OCCCN2CCOCC2)cc1`, the Potency entry is “inactive”.
